Inconclusive results are not listed. Unmarked numbers belong to inactive results. Active and inactive are the calls of the source. Calls follow the shape of the dose curve; as a rule, active = well fitted cell-killing curve with a large enough effect; inconclusive = small, poorly fitted or top-dose-only effect; inactive = no such curve, though single readings can be large or run the other way.
experiment: qHTS of pediatric cancer cell lines to identify multiple opportunities for drug repurposing: Primary screen for A673 cells (AID 1347092); details: A673 Ewing sarcoma viability, CellTiter-Glo ATP luminescence, 48 h; series mostly up to 46 µM; activity change, negative = cytotoxic: at the top concentration; also: nearly all actives have a fitted effect of over 45% in size; as to activity change, negative = cytotoxic: % is scaled to controls: 0 for no effect and ±100 for the full control effect
Summary of the method: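 48 h compound exposure, A673, 500-1,000 cells/well, 37 degrees C/5% CO2. MIPE: 11-point, 0.78 nM-46 µM; NPC: 8-point, 0.59 nM-46 µM (final). Readout CellTiter-Glo luminescence after 15 min RT.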
Potency is read from the fitted curve at half-maximal effect.

| SMILES | Potency | activity change, negative = cytotoxic |
| --- | --- | --- |
| Cc1nc(N)sc1-c1ccnc(Nc2ccc(N3CCOCC3)cc2)n1 | 9.35 µM (active) | – |
| O=C1c2ccccc2-[n+]2ccc3c([nH]c4ccccc43)c21 | 1.18 µM (active) | – |
| C[C@H]1[C@H](NC(=O)C(=NOC(C)(C)C(=O)O)c2csc(N)n2)C(=O)N1S(=O)(=O)O | – | -4.99% |
| OC[C@@H](O)[C@H](O)[C@H](O)[C@@H](O)CO | inactive | – |
| C[N+](C)(C)CCCCCC[N+](C)(C)C | – | 4.66% |
| C[N+]1(C)[C@@H]2CC(OC(=O)[C@H](CO)c3ccccc3)C[C@H]1[C@H]1O[C@@H]12 (some centres not stated) | – | -2.65% |
| CCOC(=O)O[C@]1(C(=O)OCCl)CC[C@@H]2[C@H]3CCC4=CC(=O)C=C[C@]4(C)[C@@H]3[C@@H](O)C[C@@]21C | – | 6.77% |
| O=C(O)Cc1cccc2ccccc12 | inactive | – |
| Cc1ccc(C(=O)Nc2cccc(C(F)(F)F)c2)cc1Nc1nc(-c2cccnc2)nc2c1cnn2C | 9.35 µM (active) | – |
| COc1cccc2c1CCCC2CCCN1CCN(C2CCCCC2)CC1 (configuration not stated) | – | -24.4% |
| NCCS | – | 41.4% |
| COc1ccc(-c2coc3cc(O)ccc3c2=O)cc1 | – | -2.94% |
| CN(C)CCC(c1ccccc1)c1ccccn1 (configuration not stated) | – | 11% |
| COc1cc(O)c2c(c1)C(=O)c1cc(C)cc(O)c1C2=O | – | 0.62% [at 16.1 µM] |
| O=c1c(-c2ccc(O)cc2)coc2cc(O[C@@H]3O[C@H](CO)[C@H](O)[C@H](O)[C@H]3O)ccc12 | – | 3.77% |
| C=C1C(=O)[C@@]23C(CC[C@@H]1[C@H]2O)[C@@]12CO[C@]3(O)[C@@H](O)[C@@H]1C(C)(C)CC[C@@H]2O (some centres not stated) | 3.72 µM (active) | – |
| CN[C@@H](C)C(=O)N[C@H]1CN(C(=O)CC(C)C)CC[C@H]2CC[C@@H](C(=O)NC(c3ccccc3)c3ccccc3)N2C1=O | 0.0074 µM (active) | – |
| O=c1ccn([C@@H]2O[C@H](CO)[C@H](O)[C@H]2O)c(=O)[nH]1 | – | 7.43% |

| SMILES | Potency | activity change, negative = cytotoxic |
| --- | --- | --- |
| Cc1[nH]c(C=C2C(=O)Nc3ccc(S(=O)(=O)Cc4c(Cl)cccc4Cl)cc32)c(C)c1C(=O)N1CCC[C@H]1CN1CCCC1 | 23.5 µM (active) | – |
| CC(C)C[C@H](CC(=O)O)C(=O)N[C@@H](Cc1c[nH]c2ccccc12)C(=O)N[C@@H](C)c1ccccc1 | 1.87 µM (active) | – |
| NC[C@@H]1O[C@@H](O[C@H]2[C@@H](O)[C@H](O[C@@H]3[C@@H](O)[C@@H](N)C[C@H](N)[C@H]3O[C@H]3O[C@H](CN)[C@@H](O)[C@@H](O)[C@H]3N)O[C@H]2CO)[C@H](N)[C@@H](O)[C@@H]1O | – | 6.19% |
| O=C1C[C@@H](c2ccc(O)cc2)Oc2cc(O)cc(O)c21 | – | -18% |
| O=C(O)c1ccccc1C(=O)Nc1ccc(-c2ccccc2)cc1 | – | -5.91% |
| O=C(O)c1cc(-c2ccccc2)nc2ccccc12 | inactive | – |
| C[C@@H](O)[C@H]1C(=O)N2C(C(=O)O)=C(S[C@@H]3CN[C@H](C(=O)N(C)C)C3)[C@H](C)[C@H]12 | inactive | – |
| CC(=Cc1ccccc1)C=C1SC(=S)N(CC(=O)O)C1=O | – | 76.8% |
| COc1ccc2cccc(CCNC(C)=O)c2c1 | – | -12.4% |
| CC(C)C(C)C=CC(C)C1CCC2C3=CC=C4CC(O)CCC4(C)C3CCC21C (configuration not stated) | – | -2.61% |
| O=C(NC1CCOCC1)c1ccc(-c2cc(-c3cn[nH]c3-c3ccccn3)ccn2)cc1 | – | 2.58% |
| CC(C)C(=O)Oc1ccc(CO)cc1[C@H](CCN(C(C)C)C(C)C)c1ccccc1 | – | -26.5% |
| O=C1NC(=O)C(c2ccccc2)(c2ccccc2)N1 | – | 3.13% |
| Cn1c(N2CCCCS2(=O)=O)nc(C(=O)NCc2ccc(F)cc2)c(O)c1=O | – | -11.4% |
| CC(C)(C)c1ccc(C(O)CCCN2CCC(C(O)(c3ccccc3)c3ccccc3)CC2)cc1 (configuration not stated) | – | 2.09% |
| O=C1NCC2(CCN(CCc3ccccc3)CC2)O1 | – | -3.11% |
| CC(C)(C(=O)NCC(F)(F)C(F)(F)F)C(=O)N[C@@H]1C(=O)Nc2ccccc2-c2ccccc21 | 0.0935 µM (active) | – |
| O=C(O)c1cc(O)c2c(c1)C(=O)c1cccc(O)c1C2=O | – | -15.4% [at 92.7 µM] |

experiment: qHTS of pediatric cancer cell lines to identify multiple opportunities for drug repurposing: Primary screen for SK-N-MC cells (AID 1347093); details: SK-N-MC viability, CellTiter-Glo luminescence, 48 h; series mostly up to 46 µM; activity change, negative = cytotoxic: at the top concentration;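 as to activity change, negative = cytotoxic: plate controls were DMSO neutral control for no effect and bortezomib for full effect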
Summary of the method: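 Metabolically active cells were quantified by ATP-dependent luminescence (CellTiter-Glo, 15 min at room temperature) following 48 h treatment. Cells had been plated at 500-1,000 per well and settled for 5 h beforehand.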

| SMILES | Potency | activity change, negative = cytotoxic |
| --- | --- | --- |
| Cc1nc(N)sc1-c1ccnc(Nc2ccc(N3CCOCC3)cc2)n1 | 1.05 µM (active) | – |
| O=C1c2ccccc2-[n+]2ccc3c([nH]c4ccccc43)c21 | 1.32 µM (active) | – |
| C[C@H]1[C@H](NC(=O)C(=NOC(C)(C)C(=O)O)c2csc(N)n2)C(=O)N1S(=O)(=O)O | – | -1.23% |
| OC[C@@H](O)[C@H](O)[C@H](O)[C@@H](O)CO | inactive | – |
| C[N+](C)(C)CCCCCC[N+](C)(C)C | – | 1.92% |
| C[N+]1(C)[C@@H]2CC(OC(=O)[C@H](CO)c3ccccc3)C[C@H]1[C@H]1O[C@@H]12 (some centres not stated) | – | -7.79% |
| CCOC(=O)O[C@]1(C(=O)OCCl)CC[C@@H]2[C@H]3CCC4=CC(=O)C=C[C@]4(C)[C@@H]3[C@@H](O)C[C@@]21C | – | 54.5% |
| O=C(O)Cc1cccc2ccccc12 | inactive | – |
| Cc1ccc(C(=O)Nc2cccc(C(F)(F)F)c2)cc1Nc1nc(-c2cccnc2)nc2c1cnn2C | 9.35 µM (active) | – |
| COc1cccc2c1CCCC2CCCN1CCN(C2CCCCC2)CC1 (configuration not stated) | 18.7 µM (active) | – |
| NCCS | – | -20.6% |
| COc1ccc(-c2coc3cc(O)ccc3c2=O)cc1 | – | 28.1% |
| CN(C)CCC(c1ccccc1)c1ccccn1 (configuration not stated) | – | 13.3% |
| COc1cc(O)c2c(c1)C(=O)c1cc(C)cc(O)c1C2=O | – | -10.2% [at 16.1 µM] |
| O=c1c(-c2ccc(O)cc2)coc2cc(O[C@@H]3O[C@H](CO)[C@H](O)[C@H](O)[C@H]3O)ccc12 | – | -18.5% |
| C=C1C(=O)[C@@]23C(CC[C@@H]1[C@H]2O)[C@@]12CO[C@]3(O)[C@@H](O)[C@@H]1C(C)(C)CC[C@@H]2O (some centres not stated) | 1.66 µM (active) | – |
| CN[C@@H](C)C(=O)N[C@H]1CN(C(=O)CC(C)C)CC[C@H]2CC[C@@H](C(=O)NC(c3ccccc3)c3ccccc3)N2C1=O | 0.372 µM (active) | – |
| O=c1ccn([C@@H]2O[C@H](CO)[C@H](O)[C@H]2O)c(=O)[nH]1 | – | 68.5% |

| SMILES | Potency | activity change, negative = cytotoxic |
| --- | --- | --- |
| Cc1[nH]c(C=C2C(=O)Nc3ccc(S(=O)(=O)Cc4c(Cl)cccc4Cl)cc32)c(C)c1C(=O)N1CCC[C@H]1CN1CCCC1 | 18.7 µM (active) | – |
| CC(C)C[C@H](CC(=O)O)C(=O)N[C@@H](Cc1c[nH]c2ccccc12)C(=O)N[C@@H](C)c1ccccc1 | 1.66 µM (active) | – |
| NC[C@@H]1O[C@@H](O[C@H]2[C@@H](O)[C@H](O[C@@H]3[C@@H](O)[C@@H](N)C[C@H](N)[C@H]3O[C@H]3O[C@H](CN)[C@@H](O)[C@@H](O)[C@H]3N)O[C@H]2CO)[C@H](N)[C@@H](O)[C@@H]1O | – | -8.42% |
| O=C1C[C@@H](c2ccc(O)cc2)Oc2cc(O)cc(O)c21 | – | 2.39% |
| O=C(O)c1ccccc1C(=O)Nc1ccc(-c2ccccc2)cc1 | – | -19.8% |
| O=C(O)c1cc(-c2ccccc2)nc2ccccc12 | 49.1 µM (active) | – |
| C[C@@H](O)[C@H]1C(=O)N2C(C(=O)O)=C(S[C@@H]3CN[C@H](C(=O)N(C)C)C3)[C@H](C)[C@H]12 | inactive | – |
| CC(=Cc1ccccc1)C=C1SC(=S)N(CC(=O)O)C1=O | 13.2 µM (active) | – |
| COc1ccc2cccc(CCNC(C)=O)c2c1 | – | -30% |
| CC(C)C(C)C=CC(C)C1CCC2C3=CC=C4CC(O)CCC4(C)C3CCC21C (configuration not stated) | – | 34.3% |
| O=C(NC1CCOCC1)c1ccc(-c2cc(-c3cn[nH]c3-c3ccccn3)ccn2)cc1 | – | 45.3% |
| CC(C)C(=O)Oc1ccc(CO)cc1[C@H](CCN(C(C)C)C(C)C)c1ccccc1 | – | -36.6% |
| O=C1NC(=O)C(c2ccccc2)(c2ccccc2)N1 | – | -16.8% |
| Cn1c(N2CCCCS2(=O)=O)nc(C(=O)NCc2ccc(F)cc2)c(O)c1=O | – | 14.7% |
| CC(C)(C)c1ccc(C(O)CCCN2CCC(C(O)(c3ccccc3)c3ccccc3)CC2)cc1 (configuration not stated) | – | 4.91% |
| O=C1NCC2(CCN(CCc3ccccc3)CC2)O1 | – | -21.1% |
| CC(C)(C(=O)NCC(F)(F)C(F)(F)F)C(=O)N[C@@H]1C(=O)Nc2ccccc2-c2ccccc21 | 3.72 µM (active) | – |
| O=C(O)c1cc(O)c2c(c1)C(=O)c1cccc(O)c1C2=O | 19.1 µM (active) | – |

Source: PubChem BioAssay (NCATS)
